Values joined by “and” are separate entries in the source; they are usually repeats but may differ in a detail not shown here. Equal values may be shown once. Compounds without any hit were thinned out: in the full panel of roughly 83,000, 20% have a hit.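 The test compound was applied at a single concentration to cells in 96-well plates for 48 hours, and percent growth was recorded.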 Unmarked numbers belong to inactive results. Active and inactive are the calls of the source. How the source made its calls: active means growth percent below 10; inactive means the rest.
Tested on: MDA-MB-468 breast
Assay: NCI-60 one-dose screen, 48 h (100 = growth as untreated, 0 = no growth, -100 = all killed)
Conditions: 10 µM unless noted

SMILES	growth
COc1cc(CNC(=O)CCCC/C=C/C(C)C)ccc1OCc1nnc(Nc2ccccc2F)o1	58.9%
O=C1OC(Oc2ccccc2)(c2ccccc2)c2ccccc21 (stereo not given)	112%
COc1ccc(CNC(=O)COc2ccc(/C=N/Nc3nc4ccccc4s3)cc2)cc1	28.3%
O=C(Nc1cccc(Cn2c(=O)[nH]c3ccc(Oc4ncccn4)cc3c2=O)c1)c1cccc(Cl)c1	18.6%
COc1cccc(-c2nc3occn3c2-c2ccnc(NCCCNS(=O)(=O)c3ccc(C(F)(F)F)cc3)n2)c1	81.6%
N=C(N)c1ccc(-c2ccc(-c3ccc(F)cc3)s2)nc1	25.1%
c1ccc(/C(=N\N=C(/c2ccccc2)c2cccs2)c2cccs2)cc1	105%
CC(C)(C)c1ccc(OCCOC(=O)CBr)cc1	87.6%
O=C1/C=C/[C@@H](O)[C@@H]2C[C@@H](O)C[C@H]2/C=C/CCC[C@H](CCOCc2ccccc2)O1	-41.9% (active)
Cc1cc(O)c(C2=NN(c3ccc(S(N)(=O)=O)cc3)C(c3ccccc3O)C2)cc1Cl (stereo not given)	17.2%
c1ccc(Cn2cc3c(c2)-c2nc(Nc4ccccc4)ncc2CC3)cc1	115% [100 µM]
C=CCOc1ccc(N=NC(C#N)C#N)cc1	30.3%
COc1ccc(C(C)c2cc(OC)c(OC)c(OC)c2)cc1 (stereo not given)	41.6%
COc1cc(NCCCCCN)c2ncccc2c1	114%
COC(=O)/C=C1/SC(=Nc2ccc(C(F)(F)F)cc2)N(CCc2c[nH]c3ccc(O)cc23)C1=O	8.44% (active)
Cc1ccc(NS(=O)(=O)c2ccc(C)cc2)cc1	94.4% and 87.3%
C/C(=N\NC(N)=S)c1nc2ccc(Cl)cc2[nH]1	44.2%
O=c1cc(C(F)(F)F)c2cc(-c3cc4ccccc4c(=O)o3)c(O)cc2o1	61.4%
COc1ccc([C@H]2[C@H](O)C(=O)N2c2cc(OC)c(OC)c(OC)c2)cc1O	5.56% (active)
O=[N+]([O-])c1cccc(-c2nc3sccn3c2-c2ccnc(NCCCNS(=O)(=O)c3ccc(Cl)cc3)n2)c1	13.1%

SMILES	growth
Cn1c([N+](=O)[O-])cnc1/C=C1\Oc2ccccc2C1=O	28.3%
O=C(CN1CCOCC1)Nc1ccc2ncnc(Nc3ccc(Oc4cccc(F)c4)c(Cl)c3)c2c1	-17.1% (active)
Cc1ccc2sc3c(NCCCNCCO)nc4ccccc4c3c(=O)c2c1	42.5%
COc1ccc(C(=O)/C=C/c2cc(-c3cc(OC)c(OC)c(OC)c3)n[nH]2)cc1OC	-94.6% (active)
C=C1CC[C@@]2(C#N)[C@H]3[C@H](CC[C@@H]2C)[C@@H](C)C[C@@H](CC(C)(C)C#N)[C@H]13	59.7%
COc1ccc(C2=NNC(c3ccc(Oc4nc5c(c(=O)n(C)c(=O)n5C)n4C)c(OC)c3)C2)cc1 (stereo not given)	89.5%
O=Nc1c(O)ccc2ccccc12.O=Nc1c(O)ccc2ccccc12.O=Nc1c([O-])ccc2ccccc12.[Fe+3]	106%
CC(O)c1cc2ccccc2c(=O)o1 (stereo not given)	98.7%
Cc1ccc(C2CC3c4ccccc4C2C2CCCCN32)cc1 (stereo not given)	-0.132% (active)
Cc1ccc(NC(=O)c2nc(S(C)=O)oc2-c2ccc(F)cc2)cc1Nc1nccc(-c2cccnc2)n1 (stereo not given)	10.6%
Cc1nc2cc(-n3c(-c4ccc(F)cc4)nc4ccccc4c3=O)ccc2n1Cc1ccccc1	15.2%
O=C1CCc2c(sc3[nH]c(=S)n(Cc4ccc(Cl)cc4)c(=O)c23)C1	-18.7% (active)
CN=C(NC)N/N=C(C)\C=N\NC(=NC)NC	121%
COc1ccc2c3c(c(OCCCN(C)C)nc2c1)-c1ccc(Cl)cc1C3=O	43.5%
Cc1ccc(N2C(=O)C=CC2=O)cc1	-25.2% (active)
O=C(OCc1ccccc1)c1ccccc1	95% and 74.9%
COc1ccc(-c2nn(-c3ccc(NC(=O)Nc4ccc(Cl)c(C(F)(F)F)c4)cc3)cc2-c2ccncc2)cc1Cl	-46.4% (active)
COc1ccc(/C=N/NC(N)=S)cc1	82.6%
CC(C)c1ccc(C(=O)Nc2sc3c(c2C(N)=O)CCC(=O)C3)cc1	-47.6% (active)
CC/C=C\C[C@H](O)C/C=C1/C(=O)C=C[C@@H]1C/C=C\CCCC(=O)O	28.7%

Reference: PubChem BioAssay (NCI)
